Reference: the supplement of paper PMC11417369
The full ranking holds about 25,000 sequences; the median of “ln(normalized median fluorescence intensity)” is about 6.7, and the highest 2% start at about 10. Many of the other results were omitted from the sample, so the highest values are more common in it than they were.

System: PfHDP1 homeodomain (GST-tagged)
Test: gcPBM binding intensity (ln(normalized median fluorescence intensity)); higher = stronger DNA binding
Outline: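 Using an Agilent 4 × 180k array, primer-extended double-stranded 36-bp intergenic genomic probes and negative controls were exposed for 1 h to GST-fused P. falciparum DNA-binding domains expressed in E. coli. Binding was carried out in 1× PBS with 1% milk, 0.2 mg/ml BSA, 0.5% salmon testes DNA and 0.03% Triton X-100, and protein was detected with Alexa488 anti-GST antibody and a 488 nm scan. Binding intensity is the highest Masliner-normalised natural-log median intensity across replicate spots of either probe orientation.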

| Sequence | gcPBM binding intensity (ln) |
| --- | --- |
| TTCGTTCTTTTATGCACACTCAACATATAAATTAAA [CACACA_site1209] | 10.1 |
| TATGATATCTATAATACACACATATACATAAGATCT [CACACA_site6652] | 6.6 |
| ACAATTTTATTTAAAGTGCATGTAAAATTAAAACTT | 7.44 |
| TATCCTAACTTTAGATGTACACAAATAAAAAAAAAA [XGTACX_site4491] | 6.32 |
| AAAAAAAAATATATATATATATATATATTTATGTAT [GTGCAC_negctrl_site483] | 6.92 |
| TTCTTTGTAGTATATTAACACACAACTGTTTATAAT [CACACA_site9305] | 6.67 |
| ATTGCTTTTCTTTTTGCACACTTATGCATATATATA [CACACA_site2584] | 10.4 |
| TTATATATTTTTTGCACACCAAAAAAGAGAATATTC [CACACA_site2730] | 10 |
| TAATTTCCTTAAGAATGTACTTACATTTTATTATTT [XGTACX_site5998] | 6.02 |
| GAAAAATTAAAAATAACACACACATATATATATTTA [CACACA_site8896] | 6.38 |
| AATATTTTTTTTTAAACATGCATATTTGCATTACCC [TGCATGCA_site437] | 8.67 |
| TTATAAAAAATTTTAGTGCATATATGATTTATATAT [GTGCAC_site9831] | 9.44 |
| TATATGTAGATTAAACGTACTTACAACGGAATTATC [XGTACX_site3036] | 6.67 |
| TAGTAAAAACCAAAATGTACATGTGCCATTTTTTTA [XGTACX_site2630] | 6.15 |
| ATTAAATGCAGTTCGGTGCATTAAGGTTATGATGAA [GTGCAC_site9883] | 10.7 |
| AACAATTAGAACTTTGCACACTTCTATATATTTTGT [CACACA_site674] | 10.2 |
| AAAAAATTAATAAAAACACACAAAAAAAATAAACAA [CACACA_site1907] | 6.94 |
| ATCCCCATAAAAAATACACACAAATATTTATACATA [CACACA_site1001] | 6.79 |
| CAAGCCCTTCTGCTTACACACAGTAATTATTGTGCA [CACACA_site7399] | 6.34 |
| TTTTTTTATATAGACACAAAAGAAAATTACATATAC [CACACA_negctrl_site235] | 6.49 |
| ATTATGTTATTATTTTGTACACATAAATAATACGTT [XGTACX_site816] | 6.61 |

| Sequence | gcPBM binding intensity (ln) |
| --- | --- |
| TATACCAGTTTTAAAAGTACTTGTGCATAAAAAATA [XGTACX_site4794] | 11 |
| AAAAAAATGAAGAAATGTACAAATTTCATTAATTTT [XGTACX_site354] | 6.05 |
| AATATAAATAAACACACACACATATATATATATATT [CACACA_site2906] | 6.78 |
| TATATTTTAATTTGAAGTACTAATATTTATTTATAT [XGTACX_site7458] | 6.14 |
| AAATAATTATTTATCACACATATGTATTTATATATA [CACACA_site4589] | 6.66 |
| AACATTTTAAAACAGACACACACCAAAAAAAAAAAA [CACACA_site257] | 6.26 |
| TTTGTTATATTTAATACACACATATTATAAACACAT [CACACA_site7703] | 6.88 |
| CCATATCTTTTTTGCACACACTACAATAAAACAAAA [CACACA_site4995] | 10.6 |
| ATATATATTTTTTAAACACACACATAAATATTTGTG [CACACA_site8936] | 6.94 |
| TTTTATTTTTTATTTGCACACAATATGTAAAAAAAT [CACACA_site2927] | 10.6 |
| AACCATAAATAATTATGTACTAAAAAAAATATATAT [XGTACX_site3415] | 6.7 |
| TATATATATATATATGTGCACATTTATTGCCTTTGC | 10.6 |
| TTTATAGTTTTTAATAGTACACATATTTTTAAGTAT [XGTACX_site5498] | 6.38 |
| AAACAATTATTATATTGTACATATATTACATTATTA [XGTACX_site1089] | 6.23 |
| CTTGTCATTGGGCACACACACATGTATAGGTTATTA [CACACA_site3058] | 6.49 |
| ATTTTTCTAAAATACTGTACAAAGGTGCATAAAAAG [XGTACX_site4425] | 11.1 |
| AACAATAAATTATTATGTACACATATATTATATATA [XGTACX_site4629] | 6.47 |
| CATATTTTGTGAAAAAGTACATATATATATATATAT [XGTACX_site6295] | 9.38 |
| TATACGAAATTGTGCACACATATATTTATGTATGTA [CACACA_site1509] | 11 |
| AAAAAAAATGGATGATCACACACTTCATAAAAATTG [CACACA_site2213] | 6.14 |
| TACAAATATATAAAATGTACATATATATACATATTA [XGTACX_site3029] | 6.13 |

| Sequence | gcPBM binding intensity (ln) |
| --- | --- |
| TTCTTTTTATTTATATTTTCCCCTCTCTATAGCTAT [XGTACX_negctrl_site102] | 7.06 |
| TAGTATAATATGAACACACACACACGCACAAAAAAA [CACACA_site7035] | 7.3 |
| ATATACATATCATGTAGTACAATTTTTTTACTTTTT [XGTACX_site7988] | 6.14 |
| TTTTTTATTTTGTGCACACACATAAAAATATAAATA [CACACA_site6497] | 11.4 |
| GTAGTGGTTGAATATACACACATATATATATATATA [CACACA_site2651] | 9.39 |
| TTTTAAATAATACATACATGCATATATACACATATA [TGCATGCA_site8] | 6.58 |
| ATTACATTTTTAATGCGTACTAAAAATGTATATAAG [XGTACX_site6384] | 6.6 |
| GCATCATTTATTTGCACACCTATTATATACTTTTTA [CACACA_site2098] | 10.7 |
| AAAAAATTATACCTTTGTACATAAATAAAATATTAT [XGTACX_site418] | 6.23 |
| TATATATATATATATGTGCACTGAAAGAATTATACA [GTGCAC_site9586] | 9.76 |
| AAAAATAGTCTTCTTGCACTTTTTAATTTATTTTAA [CACACA_negctrl_site1322] | 6.76 |
| AGTAATAGTTTGTGCACACTCAAGTATATCATATAT [CACACA_site4034] | 11.2 |
| AAAATATAATATAATGCACACATAAAAAAAAAAAAA [CACACA_site7989] | 9.84 |
| TATATATATATATATGCATGTACATATATTTGTTAT [TGCATGCA_site379] | 9.2 |
| TGTATATAATCGAGTGCACACACAAAAAAAAAGTGA [CACACA_site8417] | 10.1 |
| TTTGAAATAAATAATGCACACTCTACATATATACGT [CACACA_site2244] | 10.6 |
| TAGAATGTATGTAGTGCACACCTCTATAATATATTA [CACACA_site1873] | 10.5 |
| AAAAAAAAAATTAATTGTACTAAAAAAATATTATAT [XGTACX_site8903] | 6.41 |
| CATATTTCTTTATTGGCACACATTTTTTCAATTATA [CACACA_site1618] | 6.87 |
| TTTTTATGGACTATGGTGCATTATATATAAATGAAA [GTGCAC_site9557] | 10.3 |
